# Test results reported in PubChem BioAssay (EPA / NIEHS).
# The source made the active and inactive calls. How the source made its calls: active means hit-call score of the fitted dose curve at least 0.9, where 1 is the maximum; inactive means score below 0.9.
# Experiments:
# [1] = read-out: Monokine induced gamma interferon (MIG), CXCL9 (gene 4283); assay: BSK_BE3C_MIG: BioMAP Diversity Plus: BE3C Assay for Monokine induced gamma interferon (MIG) Biomarker Activity (AID 2283035); settings: primary human bronchial epithelial cells; actives raise or lower the signal;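 further: MIG protein measured by ELISA in BE3C cultures after 24 h of dosing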
# Method in brief: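 hu bronchial epithelial 1° cells, 24 h cpd; MIG by ELISA; bidirectional fit, DMSO = baseline.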
# [2] = read-out: Transforming growth factor beta 1 (TGFb1), TGFB1 (gene 7040); assay: BSK_BE3C_TGFb1: BioMAP Diversity Plus: BE3C Assay for Transforming growth factor beta 1 (TGFb1) Biomarker Activity (AID 2283036;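 on outcome: TGF-b1 protein level measured by ELISA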); settings: primary human bronchial epithelial cells; actives raise or lower the signal
# Method in brief: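 Bronchial epithelial primary cells are treated with test chemical, then TGF-b1 is quantified by ELISA after 24 hours. Values derive from bidirectional fitting against DMSO, with cytotoxicity checked by SRB staining in parallel cultures.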
# [3] = read-out: Plasminogen activator inhibitor-1 (PAI1), SERPINE1 (gene 5054); assay: BSK_BE3C_PAI1: BioMAP Diversity Plus: BE3C Assay for Plasminogen activator inhibitor-1 (PAI1) Biomarker Activity (AID 2283037); settings: primary human bronchial epithelial cells; actives raise or lower the signal
# Method in brief: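 Values derive from bidirectional fitting against DMSO baseline of PAI-1 levels, measured by ELISA in human bronchial epithelial cells 24 h after compound addition.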
# [4] = read-out: urokinase plasminogen activator (uPA), PLAU (gene 5328); assay: BSK_BE3C_uPA: BioMAP Diversity Plus: BE3C Assay for urokinase plasminogen activator (uPA) Biomarker Activity (AID 2283038); settings: primary human bronchial epithelial cells; actives raise or lower the signal;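 on outcome: uPA protein level quantified by ELISA in cell cultures; uPA read one day after compound addition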
# Method in brief: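 Primary human bronchial epithelial cells, uPA measured by ELISA 24 h after dosing. Bidirectional change relative to DMSO; cytotoxicity checked in parallel cultures by sulforhodamine B total-protein staining.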
# [5] = read-out: Urokinase-type plasminogen activator receptor (uPAR), PLAUR (gene 5329); assay: BSK_BE3C_uPAR: BioMAP Diversity Plus: BE3C Assay for Urokinase-type plasminogen activator receptor (uPAR) Biomarker Activity (AID 2283039); settings: primary human bronchial epithelial cells; actives raise or lower the signal;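 further: uPAR protein level measured by ELISA on the cells; cells exposed to compound for one day before measurement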
# Method in brief: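 Steps: dose human primary bronchial epithelial cells, incubate 24 h, measure uPAR by ELISA, then fit gain- or loss-of-signal response bidirectionally relative to DMSO.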
# [6] = read-out: Interleukin-6 (IL6), IL6 (gene 3569); assay: BSK_CASM3C_IL6: BioMAP Diversity Plus: CASM3C Assay for Interleukin-6 (IL6) Biomarker Activity for (AID 2283040); settings: primary human coronary artery smooth muscle cells; actives raise or lower the signal
# [7] = read-out: Tissue plasminogen activator (tPA), PLAT (gene 5327); assay: BSK_BE3C_tPA: BioMAP Diversity Plus: BE3C Assay for Tissue plasminogen activator (tPA) Biomarker Activity (AID 2283041); settings: primary human bronchial epithelial cells; actives raise or lower the signal;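 further: tPA level quantified by ELISA one day after compound addition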
# Method in brief: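 Gain- or loss-of-signal in tPA, measured by ELISA, derived by bidirectional fitting against DMSO. Cells: human primary bronchial epithelial; read at 24 h after chemical dosing.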
# [8] = read-out: Interleukin-8 (IL8), CXCL8 (gene 3576); assay: BSK_CASM3C_IL8: BioMAP Diversity Plus: CASM3C Assay for Interleukin-8 (IL8) Biomarker Activity (AID 2283042); settings: primary human coronary artery smooth muscle cells; actives raise or lower the signal;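 further: IL-8 protein level quantified by ELISA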
# [9] = read-out: Human Leukocyte Antigen - DR isotype (HLADR), HLA-DRA (gene 3122); assay: BSK_CASM3C_HLADR: BioMAP Diversity Plus: CASM3C Assay for Human Leukocyte Antigen - DR isotype (HLADR) Biomarker Activity (AID 2283043); settings: primary human coronary artery smooth muscle cells; actives raise or lower the signal;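 further: cell-surface HLA-DR protein level quantified by ELISA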
# [10] = read-out: Macrophage colony-stimulating factor (MCSF), CSF1 (gene 1435); assay: BSK_CASM3C_MCSF: BioMAP Diversity Plus: CASM3C Assay for Macrophage colony-stimulating factor (MCSF) Biomarker Activity (AID 2283044); settings: primary human coronary artery smooth muscle cells; actives raise or lower the signal;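 further: M-CSF protein amount quantified by ELISA after 24 h exposure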
# [11] = read-out: Low-density lipoprotein receptor (LDLR), LDLR (gene 3949); assay: BSK_CASM3C_LDLR: BioMAP Diversity Plus: CASM3C Assay for Low-density lipoprotein receptor (LDLR) Biomarker Activity (AID 2283045); settings: primary human coronary artery smooth muscle cells; actives raise or lower the signal;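 further: LDLR protein level on the cell surface quantified by ELISA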
# [12] = read-out: Monocyte Chemoattractant Protein-1 (MCP1), CCL2 (gene 6347); assay: BSK_CASM3C_MCP1: BioMAP Diversity Plus: CASM3C Assay for Monocyte Chemoattractant Protein-1 (MCP1) Biomarker Activity (AID 2283046); settings: primary human coronary artery smooth muscle cells; actives raise or lower the signal;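 further: MCP-1 level quantified by ELISA 24 h after dosing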
# [13] = BSK_CASM3C_Proliferation: Cell Proliferation Assessment in the BioMAP Diversity Plus: CASM3C Assay (AID 2283047); settings: primary human coronary artery smooth muscle cells;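 further: sulforhodamine B total protein stain as relative cell number at 560 nm; sub-confluent cells exposed 48 h before staining; fitted both ways against DMSO so gain or loss of cell number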
# [14] = read-out: Monokine induced gamma interferon (MIG), CXCL9 (gene 4283); assay: BSK_CASM3C_MIG: BioMAP Diversity Plus: CASM3C Assay for Monokine induced gamma interferon (MIG) Biomarker Activity (AID 2283048); settings: primary human coronary artery smooth muscle cells; actives raise or lower the signal;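 further: MIG protein level measured by ELISA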
# [15] = read-out: serum amyloid A (SAA), SAA1 (gene 6288); assay: BSK_CASM3C_SAA: BioMAP Diversity Plus: CASM3C Assay for serum amyloid A (SAA) Biomarker Activity (AID 2283049); settings: primary human coronary artery smooth muscle cells; actives raise or lower the signal;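 further: SAA protein level quantified by ELISA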
# [16] = BSK_CASM3C_SRB: Viability Assessment in the BioMAP Diversity Plus: CASM3C Assay (AID 2283050); settings: primary human coronary artery smooth muscle cells;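 further: total protein by SRB staining as cytotoxicity measure in parallel cultures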
# [17] = read-out: Thrombomodulin, THBD (gene 7056); assay: BSK_CASM3C_Thrombomodulin: BioMAP Diversity Plus: CASM3C Assay for Thrombomodulin Biomarker Activity (AID 2283051); settings: primary human coronary artery smooth muscle cells; actives raise or lower the signal;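 further: thrombomodulin protein level measured by ELISA 24 h after dosing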
# [18] = read-out: Tissue Factor, F3 (gene 2152); assay: BSK_CASM3C_TissueFactor: BioMAP Diversity Plus: CASM3C Assay for Tissue Factor Biomarker Activity (AID 2283052); settings: primary human coronary artery smooth muscle cells; actives raise or lower the signal;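 further: cell surface tissue factor protein level read by ELISA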
# [19] = read-out: Interferon-gamma inducible Protein 10 (IP10), CXCL10 (gene 3627); assay: BSK_hDFCGF_IP10: BioMAP Diversity Plus: hDFCGF Assay for Interferon-gamma inducible Protein 10 (IP10) Biomarker Activity (AID 2283053); settings: primary human foreskin fibroblasts; actives raise or lower the signal
# Method in brief: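 Cells: human dermal foreskin fibroblasts. Exposure: 24 h post-dosing. Detection: IP-10 ELISA, with values expressed against DMSO controls and fitted in both directions.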
# [20] = read-out: Urokinase-type plasminogen activator receptor (uPAR), PLAUR (gene 5329); assay: BSK_CASM3C_uPAR: BioMAP Diversity Plus: CASM3C Assay for Urokinase-type plasminogen activator receptor (uPAR) Biomarker Activity (AID 2283054); settings: primary human coronary artery smooth muscle cells; actives raise or lower the signal;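 further: cell-surface uPAR protein level quantified by ELISA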
structure (smiles),measurement,setting,value
COCCOCCOCCOC,outcome,[1],inactive
same,outcome,[2],inactive
same,outcome,[3],inactive
same,outcome,[4],inactive
same,outcome,[5],inactive
same,outcome,[6],inactive
same,outcome,[7],inactive
same,outcome,[8],inactive
same,outcome,[9],inactive
same,outcome,[10],inactive
same,outcome,[11],inactive
same,outcome,[12],inactive
same,outcome,[13],inactive
same,outcome,[14],inactive
same,outcome,[15],inactive
same,outcome,[16],inactive
same,outcome,[17],inactive
same,outcome,[18],inactive
same,outcome,[19],inactive
same,outcome,[20],inactive
CCOC(=O)CC(CC(=O)OCC)(OC(C)=O)C(=O)OCC,outcome,[1],inactive
same,outcome,[2],inactive
same,outcome,[3],inactive
same,outcome,[4],inactive
same,outcome,[5],inactive
same,outcome,[6],inactive
same,outcome,[7],inactive
same,outcome,[8],inactive
same,outcome,[9],inactive
same,outcome,[10],inactive
same,outcome,[11],inactive
same,outcome,[12],inactive
same,outcome,[13],inactive
same,outcome,[14],inactive
same,outcome,[15],inactive
same,outcome,[16],inactive
same,outcome,[17],inactive
same,outcome,[18],inactive
same,outcome,[19],inactive
same,outcome,[20],inactive
CCCCCCCCCCCCCCCO,outcome,[1],inactive
same,outcome,[2],inactive
same,outcome,[3],inactive
same,outcome,[4],inactive
same,outcome,[5],inactive
same,outcome,[6],inactive
same,outcome,[8],inactive
same,outcome,[9],inactive
same,outcome,[10],inactive
same,AC50,[11],31.9 µM (active)
same,outcome,[12],inactive
same,AC50,[13],20 µM (active)
same,outcome,[14],inactive
same,outcome,[15],inactive
same,outcome,[16],inactive
same,outcome,[17],inactive
same,outcome,[18],inactive
same,outcome,[19],inactive
same,outcome,[20],inactive
C1=CCCC=CCCC=CCC1,outcome,[1],inactive
same,outcome,[2],inactive
same,outcome,[3],inactive
same,outcome,[4],inactive
same,outcome,[5],inactive
same,outcome,[6],inactive
same,outcome,[8],inactive
same,outcome,[9],inactive
same,outcome,[10],inactive
same,outcome,[11],inactive
same,outcome,[12],inactive
same,outcome,[13],inactive
same,outcome,[14],inactive
same,outcome,[15],inactive
same,outcome,[16],inactive
same,outcome,[17],inactive
same,outcome,[18],inactive
same,outcome,[19],inactive
same,outcome,[20],inactive
CCCCCCCCCCCCc1ccccc1,outcome,[2],inactive
same,outcome,[3],inactive
same,outcome,[4],inactive
same,outcome,[5],inactive
same,outcome,[6],inactive
same,outcome,[7],inactive
same,outcome,[8],inactive
same,outcome,[9],inactive
same,outcome,[10],inactive
same,outcome,[11],inactive
same,outcome,[12],inactive
same,outcome,[13],inactive
same,outcome,[14],inactive
same,outcome,[15],inactive
same,outcome,[16],inactive
same,outcome,[17],inactive
same,outcome,[18],inactive
same,outcome,[19],inactive
same,outcome,[20],inactive
CC(C)CCCCCCOC(=O)c1ccc(C(=O)OCCCCCCC(C)C)c(C(=O)OCCCCCCC(C)C)c1,outcome,[1],inactive
same,outcome,[2],inactive
same,outcome,[3],inactive
same,outcome,[4],inactive
same,outcome,[5],inactive
same,outcome,[6],inactive
same,outcome,[8],inactive
same,outcome,[9],inactive
same,outcome,[10],inactive
same,outcome,[11],inactive
same,outcome,[12],inactive
same,outcome,[13],inactive
same,outcome,[14],inactive
same,outcome,[15],inactive
same,outcome,[16],inactive
same,outcome,[17],inactive
same,outcome,[18],inactive
same,outcome,[20],inactive
Oc1ccc2c(c1)-c1ccccc1C2,outcome,[1],inactive
same,outcome,[2],inactive
same,outcome,[3],inactive
same,outcome,[4],inactive
same,outcome,[5],inactive
same,outcome,[6],inactive
same,outcome,[8],inactive
same,outcome,[9],inactive
same,outcome,[10],inactive
same,outcome,[11],inactive
same,outcome,[12],inactive
same,AC50,[13],6.61 µM (active)
same,outcome,[14],inactive
same,outcome,[15],inactive
same,outcome,[16],inactive
same,outcome,[17],inactive
same,outcome,[18],inactive
same,outcome,[19],inactive
same,outcome,[20],inactive
Nc1nc2ncc(CNc3ccc(C(=O)N[C@@H](CCC(=O)O)C(=O)O)cc3)nc2c(=O)[nH]1,outcome,[2],inactive
same,outcome,[3],inactive
same,outcome,[4],inactive
same,outcome,[5],inactive
same,outcome,[6],inactive
same,outcome,[7],inactive
same,outcome,[8],inactive
same,outcome,[9],inactive
same,outcome,[10],inactive
same,outcome,[11],inactive
same,outcome,[12],inactive
same,outcome,[13],inactive
same,outcome,[14],inactive
same,outcome,[15],inactive
same,outcome,[16],inactive
same,outcome,[17],inactive
same,outcome,[18],inactive
same,outcome,[19],inactive
same,outcome,[20],inactive
C=CCCCCCCCCC(=O)O,outcome,[1],inactive
same,outcome,[2],inactive
same,outcome,[3],inactive
same,outcome,[4],inactive
same,outcome,[5],inactive
same,outcome,[6],inactive
same,outcome,[8],inactive
same,outcome,[9],inactive
same,outcome,[10],inactive
same,outcome,[11],inactive
same,outcome,[12],inactive
same,outcome,[13],inactive
same,outcome,[14],inactive
same,outcome,[15],inactive
same,outcome,[16],inactive
same,outcome,[17],inactive
same,outcome,[18],inactive
same,outcome,[19],inactive
same,outcome,[20],inactive
O=C(O)c1cccc(N(Cc2cccnc2)c2ccc(OC(F)F)c(OC(F)F)c2)c1,outcome,[1],inactive
same,outcome,[2],inactive
same,AC50,[3],31.3 µM (active)
same,outcome,[4],inactive
same,outcome,[5],inactive
same,outcome,[6],inactive
same,outcome,[8],inactive
same,AC50,[9],8.72 µM (active)
same,AC50,[10],11.7 µM (active)
same,outcome,[11],inactive
same,outcome,[12],inactive
same,AC50,[13],6.98 µM (active)
same,outcome,[14],inactive
same,outcome,[15],inactive
same,outcome,[16],inactive
same,outcome,[17],inactive
same,outcome,[18],inactive
same,outcome,[20],inactive
CCOC(=O)COc1ccc2c(c1)CC(NCC(O)c1cccc(Cl)c1)CC2 (configuration not stated),outcome,[1],inactive
same,AC50,[2],29 µM (active)
same,outcome,[3],inactive
same,AC50,[4],31.2 µM (active)
same,outcome,[5],inactive
same,outcome,[6],inactive
same,outcome,[8],inactive
same,outcome,[9],inactive
same,outcome,[10],inactive
same,outcome,[11],inactive
same,outcome,[12],inactive
same,AC50,[13],27.2 µM (active)
same,outcome,[14],inactive
same,outcome,[15],inactive
same,outcome,[16],inactive
same,outcome,[17],inactive
same,outcome,[18],inactive
same,AC50,[19],26.3 µM (active)
same,outcome,[20],inactive
CCn1nc(Cc2ccccc2)cc1C1CCN(C[C@H]2C[C@H](N(C)[C@@H](C(=O)O)C(C)C)C[C@@H]2c2cccc(F)c2)CC1,outcome,[2],inactive
same,outcome,[3],inactive
same,outcome,[4],inactive
same,outcome,[5],inactive
same,outcome,[6],inactive
same,outcome,[7],inactive
same,outcome,[8],inactive
same,outcome,[9],inactive
same,outcome,[10],inactive
same,outcome,[11],inactive
same,outcome,[12],inactive
same,outcome,[13],inactive
same,outcome,[14],inactive
same,outcome,[15],inactive
same,outcome,[16],inactive
same,outcome,[17],inactive
same,outcome,[18],inactive
same,outcome,[19],inactive
same,outcome,[20],inactive
C1N2CN3CN1CN(C2)C3,outcome,[2],inactive
same,outcome,[3],inactive
same,outcome,[4],inactive
same,outcome,[5],inactive
same,outcome,[6],inactive
same,outcome,[7],inactive
same,outcome,[8],inactive
same,outcome,[9],inactive
same,outcome,[10],inactive
same,outcome,[11],inactive
same,outcome,[12],inactive
same,outcome,[13],inactive
same,outcome,[14],inactive
same,outcome,[15],inactive
same,outcome,[16],inactive
same,outcome,[17],inactive
same,outcome,[18],inactive
same,outcome,[19],inactive
same,outcome,[20],inactive
